Laboratory results reported in PubChem BioAssay AID743402 (Broad Institute, 2014).
About 140 (12%) of roughly 1,200 compounds were called active.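 How the source made its calls: active means fitted curve falls past -35% activity change at a dose under twice the top valid dose, in every replicate test; inconclusive means replicate tests disagree on the call; inactive means the rest, including activity in the opposite direction.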 The list is a sample of the results.

assay: CFTR-F508del correctors, dose response, FRT cells, YFP quenching, cherry-pick (AID 743402); settings: FRT CFTR-F508del YFP iodide quenching, 24 h, channel opened with forskolin and a potentiator; series mostly up to 26 µM;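 further: compounds act as correctors raising surface CFTR-F508del before acute activation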

Activity change, negative = more quenching (active), inactive:
O=C1c2ccccc2C(=O)c2c1cccc2N(CCO)CCO
COc1ccc(S(=O)(=O)NCc2ccccn2)cc1NC(=O)c1ccccc1F
COc1cccc(N2CCN(C(=O)c3ccc(CS(=O)c4ccc(C)cc4)o3)CC2)c1 (stereo unspecified)
O=C(NCCOc1ccccc1)c1cc([N+](=O)[O-])ccc1N1CCOCC1
COc1ccc(OC)c(-c2cnc(OC(C)(C)C)nc2OC(C)(C)C)c1
COc1ccc([C@H]2CC(=O)C=C(c3c(OC)cccc3OC)C2)cc1
CC(C)C[C@H]1CN([C@@H](CC(C)C)CN2CCC[C@@H]2CN2C(=S)NC[C@@H]2Cc2ccc(O)cc2)C(=S)N1CCc1ccccc1
CCOC(=O)c1c(C)[nH]c(C(=O)N/N=C\c2ccccc2O)c1C
N#CC1=C(N)Oc2cc(N)ccc2C1c1cccc(F)c1 (stereo unspecified)
COc1ccccc1C#Cc1ccc2c(c1)O[C@@H](CN(C)Cc1cccnc1)[C@H](C)CN([C@H](C)CO)S2(=O)=O
COc1ccc([C@H]2C[C@H](O)[C@@H](n3cc(-c4ccc(F)cc4)nn3)CN2Cc2cccs2)cc1
COc1cc(C(=O)Nc2ccccc2C(=O)Nc2ccccn2)cc(OC)c1OC
COc1cccc(S(=O)(=O)N(C)C[C@@H]2Oc3cc(C4=CCCC4)ccc3S(=O)(=O)N([C@H](C)CO)C[C@H]2C)c1
COc1cc(/C=C(\C#N)c2nc3ccccc3[nH]2)cc(OC)c1O
CCCCNC(=O)CSc1nc2ccc(C)cc2[nH]1
O=C(NCCN1C(=O)S/C(=C\c2ccc(OC(F)F)cc2)C1=O)c1cnccn1
CC(=O)Nc1cccc(-c2ccnc3c2CC(C)(C(=O)Nc2ccc4c(c2)OCO4)O3)c1 (stereo unspecified)
O=C(NN=C1CCCC1)c1[nH]c2ccc(Cl)cc2c1-c1ccccc1
COc1cc(OC)c2c(-c3cccc(-c4sccc4C(C)=O)c3)cc(=O)oc2c1
CC(C)Oc1ncnc2c1[nH]c1ccccc12
O=c1[nH]c(/C=C/c2ccccc2F)nc2ccccc12
Cc1cccc(N2CCN(C(=O)c3ccc4[nH]c(C)c(C)c4c3)CC2)c1C
O=C1C=CCC(/C=C/c2ccccc2)O1 (stereo unspecified)
COc1ccc2c3c([nH]c2c1)[C@@H](CO)N(C(=O)C1CCOCC1)CC31CCN(Cc2cccc(F)c2)CC1
CN(Cc1ccccc1)S(=O)(=O)c1ccc(NC(=S)NC(=O)C2CCCC2)cc1
COc1ccc(NC(=O)c2nc(C)c(C3(C)CC(c4cccnc4)=NO3)s2)cc1 (stereo unspecified)
